About 83,000 compounds went through this panel and 20% of them were active in at least one assay; those are over-represented in the sample as a whole.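 Testing used 96-well plates and a 48-hour single-concentration exposure. Example: -40 means 40% of the starting cells died.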 The source made the active and inactive calls.
Each compound was assayed on A549/ATCC NSCLC (assay: NCI-60 one-dose screen, 48 h (100 = growth as untreated, 0 = no growth, -100 = all killed)). Details: 10 µM unless noted.
Procedure: Growth inhibition of the A549/ATCC human Non-Small Cell Lung tumor cell line is measured as a screen for anti-cancer activity. Cells are grown in 96 well plates and exposed to the test compound for 48 hours. Compounds are tested at a single concentration, which is 10^-5 M for most compounds. The reported endpoint is percent growth (GI% or GIPRCNT), where numbers from 0 - 100% represent growth inhibition, and numbers from -100% - 0 represent cell death. For example, a value of 40 represents 60% growth inhibition. A value of 0 means no net growth occurred over the course of the experiment. A value of -40 indicates 40% of cells at the beginning of the experiment died by the end of the experiment. A value of -100 means all cells are dead at the end of the experiment.
NCI-60 Human Tumor Cell Lines Screen was performed using the standard one-dose NCI protocol, which is described in more detail at https://dtp.cancer.gov/discovery_development/nci-60/default.htm.
Compounds with GIPRCNT values below 10 were considered active. Activity score was based on GIPRCNT using the following formula: […]
Score is 0 for GIPRCNT values of 100 or above, 50 for GIPRCNT values of 0, and 100 for GIPRCNT values of -100.

SMILES | growth
COc1cc(OC)c(/C=C/C(=O)c2c(OC)cccc2OC)c(OC)c1 | 6.84% (active)
NC(N)=NCCCCCNc1noc(Cc2c[nH]c3cc(Br)ccc23)n1 | 65.3% (inactive)
COc1ccc(NC(=O)c2sc3nc(C)c(C(=O)/C=C/c4ccccc4)cc3c2N)cc1 | 34% (inactive)
CC(=O)N1N=C(c2ccc(Nc3nc(Nc4ccccc4)nc(Nc4ccccc4)n3)cc2)CC1c1cccc([N+](=O)[O-])c1 (stereo not given) | 93.3% (inactive)
O=C(/C=C/c1ccco1)Nc1ncc(Cc2cccc(C(F)(F)F)c2)s1 | 11.6% (inactive)
O=C1/C(=C/c2cccc(F)c2)CN(C(=O)C(Cl)Cl)C/C1=C\c1cccc(F)c1 | -28.7% (active)
CS(=O)(=O)Nc1cncc(-c2ccc3ncnc(Nc4cncc(Cl)c4)c3c2)c1 | 81.7% (inactive)
Fc1cc2c(cc1Cl)N(c1ncnc3ccc(-c4ccc5n[nH]nc5c4)cc13)CC2 | 77.5% (inactive)
COc1cccc(CNc2ccc3ncnc(Nc4ccc(F)c(Cl)c4)c3c2)c1 | 53.1% (inactive)
O=C1/C(=C/c2cn(-c3ccccc3)nc2-c2ccccc2)SC(=S)N1C1CCCCC1 | 103% (inactive)
C=CCOC(=O)Nc1cccn([C@H](Cc2ccccc2)C(=O)NCCC(C)C)c1=O | 97.9% (inactive)
Clc1ccc2c(NC3CCC(N4CCOCC4)CC3)ccnc2c1 (stereo not given) | 74.5% (inactive)
Cc1ccc(CNc2ccc3nc(CCC4CCCCC4)[nH]c3c2)cc1 | 63.3% (inactive)
Cn1ccnc1C(=O)/C=C/c1ccc(C(=O)Nc2ccc(Cl)cc2)cc1 | 6.96% (active)
NC(=O)c1ccc(-c2c3ccccc3cc3c2ccc2ccccc23)cc1 | 63.1% (inactive)
CCCCn1c(=O)[nH]c(N)c([C@@H]2c3c([nH]c(=O)n(CCCC)c3=O)Oc3ccc4ccccc4c32)c1=O | 94.6% (inactive)
Cc1cccc(/C=C/c2c(C(=O)/C=C/c3ccccc3)c(C)nc3ccccc23)c1 | -34.8% (active)
CCCCNC(=O)Oc1ccc(/C(=C(/C)Cc2ccc(OC)cc2)c2ccc(OCCN3CCCC3)cc2)cc1 | 48.7% (inactive)
CC(C)c1ccc(-n2c(=S)[nH]c3sc4cc(O)ccc4c3c2=O)cc1 | 106% (inactive)
C[PH+](c1nc2ccccc2nc1[PH+](C)C(C)(C)C)C(C)(C)C.C[PH+](c1nc2ccccc2nc1[PH+](C)C(C)(C)C)C(C)(C)C.[Au+].[Cl-] (stereo not given) | -73.8% (active)

SMILES | growth
COCCOc1cc2ncnc(N3CCN(c4ncc(S(=O)(=O)N5CCCCC5)cn4)CC3)c2cc1OCCOC | 102% (inactive)
N#Cc1c(-c2ccccc2)cc(-c2ccccc2)n(CCCC(=O)Nc2ccccc2N)c1=O | 57.4% (inactive)
COc1ccc(-c2ccc(-c3ccc(C(=N)N)cc3)s2)cc1Cl | -48.2% (active)
COc1cc2c(cc1OCCCN1CCN(CCCOc3cc4c(cc3OC)C(=O)N3CCC[C@H]3C=N4)CC1)C=CC(C)(C)O2 | -79.2% (active)
Cc1ccc2c(c1)=C/C(=C\c1cc(-c3ccccc3)oc1O)C(=O)N=2 | 105% (inactive)
O=C(Nc1nc2ccccc2s1)c1ccc(F)cc1 | 98.4% (inactive)
CCN(C)S(=O)(=O)Nc1cccc(Nc2ncnc3cc(NC(=O)CCl)ccc23)c1Cl | 18.5% (inactive)
COC(=O)Nc1nc2ccc(S(=O)c3ccccc3)cc2[nH]1 (stereo not given) | 57.7% (inactive)
CCOC(=O)Cc1cnc(N/N=C(\C)c2cc3ccccc3o2)s1 | 91.5% (inactive)
CC(=O)c1c(C)nc(SCC(=O)Nc2cccc(O)c2)n1-c1ccc(Cl)cc1 | 96.2% (inactive)
O=C(c1ccncc1)N1N=C(c2ccc(Cl)cc2)C[C@H]1c1cn(-c2ccccc2)nc1-c1ccccc1 | 81.7% (inactive)
Oc1c(Br)cc(Br)c2ccc(Cn3cc(-c4ccccc4C(F)(F)F)nn3)nc12 | 99.6% (inactive)
COc1ccccc1N1CCCCC1 | 101% (inactive)
CCCCCCCCCc1ccc(OCCOCCOCCOCCOCCOCCOCCOCCOCCO)cc1 | 17.3% (inactive)
CCN(CC)Cc1cc(C=C2C(=O)NC(=S)NC2=O)cc(OC)c1O | 109% (inactive)
CCOC(=O)[C@@H]1CSC(CC)=C(C(=O)O)N1 | 90.7% (inactive)
CNC(=O)c1[nH]cc(-c2ccc(OC)cc2)c1-c1cc(OC)c2c(c1OC)OCO2 | 99.1% (inactive)
O=C(Nc1ccccc1O)c1ccc(CNC(=O)c2sccc2Nc2ccnc(C(F)(F)F)c2)cc1 | 66.5% (inactive)
NNc1nc(-c2cccnc2)nc2c1sc(=S)n2-c1ccccc1 | 87.7% (inactive)
C=C1C(=O)O[C@H]2[C@H]1CC/C(COC(=O)C(=O)c1cn(C)c3ccc(Cl)cc13)=C\CC[C@@]1(C)O[C@@H]21 | -62.5% (active)

— PubChem BioAssay (NCI)
